Laboratory results published in PubChem BioAssay AID1159580 (chemical genetic matrix, 2015).
Hit rate of the full screen: of about 5,500 compounds, about 2,000 (36%) were called active. Roughly 18% stayed inconclusive and do not appear here. No stated cut-off is given here; in the data, active means normalized growth mostly below about 0.91 (no sharp cut-off); inconclusive means no clear call, values can overlap the other calls; inactive means mostly above about 0.92. The list shows a part of the results.

Test: chemical genetic growth profiling, strain panel (AID 1159580);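 further: tested at 20 µM; growth read once vehicle control cultures reached saturation at 30 °C; 1 = growth at the plate median or of vehicle wells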
Settings: S. cerevisiae deletion strains, growth OD
[1] = locus YHR030C, strain SLT2, stronger effect = lower value
[2] = locus YHR079C, strain IRE1, stronger effect = lower value
[3] = locus YJL095W, strain BCK1, stronger effect = lower value
[4] = locus YJR066W, strain TOR1, stronger effect = lower value
[5] = locus YLR113W, strain HOG1, stronger effect = lower value
[6] = locus YNL183C, strain NPR1, stronger effect = lower value
[7] = locus YOR231W, strain MKK1, stronger effect = lower value
[8] = locus YPL256C, strain CLN2, stronger effect = lower value

Measured: normalized growth

COc1ccc(C2CC(c3ccccc3)=Nc3ccccc3S2)cc1OC (centres undefined)
inactive: locus YAR019C, strain CDC15, stronger effect = lower value 0.969 | locus YBL105C, strain PKC1, stronger effect = lower value 0.962 | locus YBR135W, strain CKS1, stronger effect = lower value 0.974 | locus YBR136W, strain MEC1, stronger effect = lower value 0.947 | locus YBR160W, strain CDC28, stronger effect = lower value 0.975 | locus YDL017W, strain CDC7, stronger effect = lower value 0.965 | locus YDL028C, strain MPS1, stronger effect = lower value 0.975 | locus YDL101C, strain DUN1, stronger effect = lower value 0.965 | locus YDL108W, strain KIN28, stronger effect = lower value 0.976 | locus YDL132W, strain cdc53, stronger effect = lower value 0.975 | locus YDL214C, strain PRR2, stronger effect = lower value 0.936 | locus YDR052C, strain DBF4, stronger effect = lower value 0.97 | locus YDR054C, strain cdc34, stronger effect = lower value 0.958 | locus YDR226W, strain ADK1, stronger effect = lower value 0.967 | locus YDR477W, strain SNF1, stronger effect = lower value 0.949 | locus YER123W, strain YCK3, stronger effect = lower value 0.939 | locus YER133W, strain GLC7, stronger effect = lower value 0.952 | locus YFL009W, strain cdc4, stronger effect = lower value 0.973 | locus YFL029C, strain CAK1, stronger effect = lower value 0.945 | locus YFR003C, strain YPI1, stronger effect = lower value 0.961 | locus YFR019W, strain FAB1, stronger effect = lower value 0.967 | locus YFR028C, strain CDC14, stronger effect = lower value 0.961 | locus YGR040W, strain KSS1, stronger effect = lower value 0.94 | locus YGR052W, strain FMP48, stronger effect = lower value 1.02 | locus YGR092W, strain DBF2, stronger effect = lower value 0.935 | [1] 0.887 | [2] 0.914 | locus YHR082C, strain KSP1, stronger effect = lower value 0.975 | locus YHR205W, strain SCH9, stronger effect = lower value 0.934 | locus YIL147C, strain SLN1, stronger effect = lower value 0.959 | [3] 0.941 | locus YJL128C, strain PBS2, stronger effect = lower value 0.943 | locus YJL157C, strain FAR1, stronger effect = lower value 0.968 | locus YJR016C, strain ILV3, stronger effect = lower value 0.966 | locus YJR066W, strain TOR1 (second series), stronger effect = lower value 0.901 | [4] 0.938 | locus YKL048C, strain ELM1, stronger effect = lower value 0.968 | locus YKL067W, strain YNK1, stronger effect = lower value 0.956 | locus YKL101W, strain HSL1, stronger effect = lower value 0.927 | locus YKL193C, strain SDS22, stronger effect = lower value 0.976 | locus YKL203C, strain TOR2, stronger effect = lower value 0.965 | [5] 0.889 | locus YLR133W, strain CKI1, stronger effect = lower value 0.948 | locus YLR403W, strain SFP1, stronger effect = lower value 0.929 | locus YML070W, strain DAK1, stronger effect = lower value 0.949 | locus YMR001C, strain CDC5, stronger effect = lower value 0.969 | locus YMR205C, strain PFK2 (second series), stronger effect = lower value 0.95 | locus YMR277W, strain FCP1, stronger effect = lower value 0.97 | locus YNL006W, strain LST8, stronger effect = lower value 0.988 | locus YNL020C, strain ARK1, stronger effect = lower value 0.939 | locus YNL161W, strain CBK1, stronger effect = lower value 0.962 | [6] 0.939 | locus YNL207W, strain RIO2, stronger effect = lower value 0.97 | locus YNL222W, strain SSU72, stronger effect = lower value 0.968 | locus YNL307C, strain MCK1 (second series), stronger effect = lower value 0.974 | locus YOL078W, strain AVO1, stronger effect = lower value 0.975 | locus YOL136C, strain PFK27, stronger effect = lower value 0.946 | locus YOR061W, strain CKA2, stronger effect = lower value 0.94 | locus YOR119C, strain RIO1, stronger effect = lower value 0.949 | [7] 0.918 | locus YOR329C, strain SCD5, stronger effect = lower value 0.97 | locus YPL031C, strain PHO85, stronger effect = lower value 0.932 | locus YPL153C, strain RAD53, stronger effect = lower value 0.958 | locus YPL204W, strain HRR25, stronger effect = lower value 0.948 | locus YPL209C, strain IPL1, stronger effect = lower value 0.975 | [8] 0.879 | locus YPR025C, strain CCL1, stronger effect = lower value 0.966 | locus YPR106W, strain ISR1, stronger effect = lower value 0.971 | locus YPR111W, strain DBF20, stronger effect = lower value 0.97 | strain NNK1, stronger effect = lower value 0.958 | strain TSCII, stronger effect = lower value 0.965

Cc1ncc(C[n+]2csc(CCO)c2C)c(=O)[nH]1
inactive: [1] 1.04 | [2] 1.05 | [3] 0.991 | [4] 0.984 | [5] 0.979 | [6] 0.976 | [7] 1.03 | [8] 1.05
